Laboratory results reported in PubChem BioAssay (EPA / NIEHS).
Some structures have more than one record in an assay (separate samples or runs), and their calls can disagree. The source made the active and inactive calls. Rule for the calls: active = hit-call score of the fitted dose curve at least 0.9, where 1 is the maximum; inactive = score below 0.9.

assay: APR_HepG2_CellLoss_72hr: Apredica 72-hour HepG2 Assay for Cell Loss (AID 2282915); details: high-content imaging
Procedure: APR_HepG2_72hr is a cell-based, multiplexed-readout assay that uses HepG2, a human liver cell line, with measurements taken at 72 hours after chemical dosing in a 384-well plate.APR_HepG2_CellLoss_72hr is one of 10 assay component(s) measured or calculated from the APR_HepG2_72hr assay. It is designed to make measurements of cell number, a form of viability reporter, as detected with fluorescence intensity signals by HCS Fluorescent Imaging technology.Data from the assay component APR_HepG2_CellLoss_72hr was analyzed into 1 assay endpoint. This assay endpoint, APR_HepG2_CellLoss_72hr, was analyzed with bidirectional fitting relative to DMSO as the negative control and baseline of activity. Using a type of viability reporter, measures of all nuclear dna for gain or loss-of-signal activity can be used to understand the viability at the cellular-level. Furthermore, this assay endpoint can be referred to as a secondary readout, because this assay has produced multiple assay endpoints where this one serves a viability function. To generalize the intended target to other relatable targets, this assay endpoint is annotated to the cell cycle intended target family, where the subfamily is proliferation.
Cells were treated with dimethyl sulfoxide (DMSO) as a solvent control at a final concentration of 0.5% v/v or with compounds in DMSO with a resulting final DMSO concentration of 0.5% v/v. Compound treatment was done at concentrations of 0.39, 0.78, 1.56, 3.12, 6.24, 12.5, 25, 50, 100, and 200 uM in duplicate on each plate. Cells were treated with compounds for 1, 24, or 72 hr. Carbonyl […] m-chloro-phenylhydrazone (CCCP) and taxol were used as positive controls for mitochondrial function and cytoskeletal stability, respectively; DMSO served as the negative control for this experiment. Cells were fixed by the direct addition of 50 uL formaldehyde in Hank's Balanced Salt Solution (HBSS) to a final concentration of 3.7%. After incubation in the fixation medium for 30 min at room temperature (293-298 K), cells were rinsed twice with HBSS and treated with cell permeabilization buffer (16 uL of 0.5% Triton X-100) for 10 min at room temperature (293-298 K) before labeling. For mitochondrial membrane potential and mitochondrial measurements, pre-fixed cells were incubated with 50 uL of MitoTracker Red CMXRos (Invitrogen) at a concentration of 250 nM for 30 min before fixation. In the remaining cases, post-fixed cells were labeled by incubation with a multiplexed mixture of primary antibodies in HBSS for 60 min at room temperature (293-298 K) to detect immunoreactivity of c-Jun (1:500), phospho-histone H3 (1:100), phospho-histone H2A.x (1:200), p53 (1:400), alpha-tubulin (1:200) and Hoechst 33342 (2 ug/mL). Cells were labeled for multiplexed imaging on two separate plates: a) Hoechst 33342, MitoTracker Red, phospho-histone H3, and alpha-tubulin, and b) Hoechst 33342, phospho-histone H2A.x, and c-Jun. A final rinse with HBSS (50 uL) was performed before analysis. The primary and secondary antibodies for the proteins were phospho-histone H3 (rabbit anti-phospho-histone H3 and FITC-donkey anti-rabbit IgG), phospho-histone H2A.x (mouse anti-phospho-histone H2A.x and FITC-donkey anti-mouse IgG), c-Jun (rabbit anti-phospho-c-Jun and Cy3-donkey anti-rabbit IgG), p53 (sheep anti-p53 and Cy5-donkey anti-sheep IgG), alpha-tubulin (mouse anti-alpha-tubulin and Cy5-donkey anti-mouse IgG). These antibodies are available as the CellCiphr HepG2 assay kit (Millipore).Digital images of each well were captured using a Cellomics ArrayScan VTI (Thermo Scientific Cellomics) (0.8 NA objective, 0.63x optical coupler, and XF-93 filter set) at 20x magnification. The images were acquired using the autofocus feature of the ArrayScan instrument, which entails the following steps. First, the camera focuses on channel 1 (Hoechst 33342), where nuclei are identified. Second, a Z offset of 1 um is used for capturing mitochondria (MitoTracker Red). […]

SMILES | outcome | AC50
CCCN(CCC)C(=O)SCC | inactive | –
CC1(C)C(C=C(Cl)Cl)C1C(=O)OCc1cccc(Oc2ccccc2)c1 (stereo not given) | – | 62.3 µM (active)
COC(=O)c1cccc(C)c1S(=O)(=O)NC(=O)Nc1nc(OCC(F)(F)F)nc(N(C)C)n1 | inactive | –
CSC(=O)c1cccc2nnsc12 | inactive | –
CCCOC(=O)NCCCN(C)C | inactive | –
C[C@]12C[C@H](O)[C@H]3[C@@H](CCC4=CC(=O)CC[C@@]43C)[C@@H]1CC[C@@H]2C(=O)CO | – | 32.9 µM (active)
CCCCC(CC)CN1C(=O)C2C3C=CC(C3)C2C1=O (stereo not given) | – | 93.2 µM (active)
CCN(Cc1c(F)cccc1Cl)c1c([N+](=O)[O-])cc(C(F)(F)F)cc1[N+](=O)[O-] | – | 33.5 µM (active)
O=C(c1ccccc1)C1CCCCC1 | inactive | –
CC(=O)[C@H]1CC[C@H]2[C@@H]3CCC4=CC(=O)CC[C@]4(C)[C@H]3CC[C@]12C | – | 95.6 µM (active)
COc1c(Cl)ccc(Cl)c1C(=O)O | inactive | –
c1ccc(Nc2ccccc2)cc1 | inactive | –
CCOC(=O)C(C)Oc1ccc(Oc2nc3ccc(Cl)cc3o2)cc1 (stereo not given) | – | 90.1 µM (active)
c1ccc2[nH]c(-c3cscn3)nc2c1 | inactive | –
COc1nc(C)nc(NC(=O)NS(=O)(=O)c2ccccc2OCCCl)n1 | inactive | –
O=C(c1ccc(O)cc1O)c1ccc(O)cc1O | inactive | –
CCCCCCC(C)OC(=O)COc1nc(F)c(Cl)c(N)c1Cl (stereo not given) | inactive | –
CCOC(=O)[C@H](C)Oc1ccc(Oc2nc3ccc(Cl)cc3o2)cc1 | – | 117 µM (active)
O=C(O)C1(C(=O)Nc2ccc(Cl)cc2Cl)CC1 | inactive | –
O=C(Nc1ccc([N+](=O)[O-])cc1Cl)c1cc(Cl)ccc1O | – | 0.331 µM (active)

SMILES | outcome | AC50
COCCO | inactive | –
S=C(S)NCCNC(=S)S.[Mn+2].[S-]C([S-])=NCCN=C([S-])[S-].[Zn+2] | inactive | 46.5 µM (active) [middle of 5 runs]
Cc1nn(C)c(Oc2ccccc2)c1C=NOCc1ccc(C(=O)OC(C)(C)C)cc1 | – | 19.8 µM (active)
CCOC(=O)NCCOc1ccc(Oc2ccccc2)cc1 | – | 52.8 µM (active)
CC(C)(C)[C@@H](O)[C@@H](Cc1ccc(Cl)cc1)n1cncn1 | – | 33.4 µM (active)
CCCCC(CC)COC(=O)c1ccccc1C(=O)O (stereo not given) | inactive | –
OB(O)O | inactive | –
CCC(O)=C1C(=O)CC(C(=O)O)CC1=O (stereo not given) | inactive | –
N#CSCSc1nc2ccccc2s1 | – | 10 µM (active)
C#CCOC(=O)[C@@H](C)Oc1ccc(Oc2ncc(Cl)cc2F)cc1 | inactive | –
CCN(CC)C(=O)c1cccc(C)c1 | inactive | –
CCOC(=O)C(C)Oc1ccc(Oc2cnc3cc(Cl)ccc3n2)cc1 (stereo not given) | – | 80.6 µM (active)
CCCCOCCOCCOCc1cc2c(cc1CCC)OCO2 | – | 85.8 µM (active)
N[C@@H](Cc1cc(I)c(Oc2ccc(O)c(I)c2)c(I)c1)C(=O)O | inactive | –
COC(=O)c1ccc(CNS(C)(=O)=O)cc1S(=O)(=O)NC(=O)Nc1nc(OC)cc(OC)n1 | inactive | –
C[C@]12CC[C@@H]3c4ccc(O)cc4C[C@@H](CCCCCCCCCS(=O)CCCC(F)(F)C(F)(F)F)[C@H]3[C@@H]1CC[C@@H]2O (stereo not given in full) | inactive | –
CCNc1nc(N)nc(Cl)n1 | inactive | –
CC(C)(c1ccc(O)cc1)c1ccc(O)cc1 | – | 109 µM (active) [middle of 4 runs]
S=C([S-])NCCNC(=S)[S-].[Mn+2] | – | 11.5 µM (active)
